Assay results reported in PubChem BioAssay (Tox21).
Records with an inconclusive call do not appear. Calls of active or inactive are those of the source. Unless noted, calls follow the shape of the full dose curve.

What was measured:
[1] = qHTS assay to identify small molecule agonists of the sonic hedgehog signaling (Shh) pathway (AID 1259368); also: series mostly up to about 92 µM; nearly all actives have a fitted effect of over 15% in size
Outline: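 NIH/3T3-derived 3T3Gli1-Luc cells carrying a stably integrated Gli1 response element–firefly luciferase reporter were plated, left 4 hr at 37 C, then given compounds in DMSO for 24 hr. Luminescence was read 30 min after adding luciferase reagent.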

[2] = qHTS assay to identify small molecule agonists of the androgen receptor (AR) signaling pathway in the presence of an antagonist - cell viability counter screen (AID 1259379; active = well fitted curve in the direction sought with a large enough effect in the repeat runs; an effect the other way counts as inactive or inconclusive; also: nearly all actives have a fitted effect of over 25% in size; also: potency is read from the fitted curve at half-maximal effect)
Outline: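 MDA-kb2 human breast carcinoma cells (stable MMTV-luciferase, AR/GR responsive) were seeded 3,000 cells/well, pre-incubated 5 hr at 37C without CO2, then given 3.0uM nilutamide and compounds at 15 concentrations for 16 hr. Viability was read by CellTiter-Fluor fluorescence.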

[3] = qHTS assay to identify small molecule agonists of the estrogen receptor beta (ER-beta) signaling pathway - cell viability counter screen (AID 1259380; active = well fitted curve in the direction sought with a large enough effect in the repeat runs; an effect the other way counts as inactive or inconclusive; also: nearly all actives have a fitted effect of over 30% in size; also: potency is read from the fitted curve at half-maximal effect)
Outline: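 ER-beta-UAS-bla HEK293T cells in medium with 2% charcoal-stripped FBS were preincubated 6 hr at 37C, dosed with compound in DMSO for 16 hr, then after the bla read, CellTiter-Glo was added for 30 min at room temperature; luminescence recorded.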

[4] = qHTS assay to identify small molecule antagonists of the estrogen receptor beta (ER-beta) signaling pathway - cell viability counter screen (AID 1259382; active = well fitted curve in the direction sought with a large enough effect in the repeat runs; an effect the other way counts as inactive or inconclusive; also: nearly all actives have a fitted effect of over 55% in size; also: potency is read from the fitted curve at half-maximal effect)
Outline: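 ER-beta-UAS-bla HEK293T cells (2,000/well, 2% charcoal-stripped FBS) were pre-incubated 6 hr at 37C, then given compound plus 1nM final 17-beta-estradiol for 16 hr. Viability was read in the same wells by CellTiter-Glo luminescence after 30 min at room temperature.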

[5] = molecular target: Estrogen receptor (Homo sapiens) (UniProt P03372); assay: qHTS assay to identify small molecule agonists of the estrogen receptor alpha (ER-alpha) signaling pathway in the presence of an antagonist (AID 1259383); also: nearly all actives have a fitted effect of over 15% in size; also: potency is read from the fitted curve at half-maximal effect; as to activation: top concentration of the series differs between compounds
Sequence of Estrogen receptor (Homo sapiens) (P03372 whole entry, looked up): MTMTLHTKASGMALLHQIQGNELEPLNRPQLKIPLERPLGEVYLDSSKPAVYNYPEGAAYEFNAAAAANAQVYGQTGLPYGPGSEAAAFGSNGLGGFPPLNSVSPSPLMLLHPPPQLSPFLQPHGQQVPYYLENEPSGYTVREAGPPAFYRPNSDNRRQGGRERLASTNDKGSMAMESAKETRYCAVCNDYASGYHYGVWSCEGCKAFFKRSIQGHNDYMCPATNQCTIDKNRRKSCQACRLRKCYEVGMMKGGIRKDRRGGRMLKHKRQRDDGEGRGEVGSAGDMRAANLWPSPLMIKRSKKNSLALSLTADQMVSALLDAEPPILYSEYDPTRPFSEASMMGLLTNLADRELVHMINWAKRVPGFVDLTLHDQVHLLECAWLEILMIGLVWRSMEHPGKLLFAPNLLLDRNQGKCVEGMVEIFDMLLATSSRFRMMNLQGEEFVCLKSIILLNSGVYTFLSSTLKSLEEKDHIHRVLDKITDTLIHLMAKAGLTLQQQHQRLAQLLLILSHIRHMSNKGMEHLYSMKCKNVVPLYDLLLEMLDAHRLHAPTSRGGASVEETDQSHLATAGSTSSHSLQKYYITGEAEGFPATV
Outline: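 VM7Luc4E2 cells (endogenous full-length ER-alpha, 4×ERE-luciferase) were precultured 5 days in phenol red-free medium with 10% charcoal-stripped FBS, given 10.0nM ICI-182,780 (final), then treated with compounds at 15 concentrations for 22hr at 37C; luminescence read with ONE-Glo.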

[6] = qHTS assay to identify small molecule agonists or antagonists of the thyroid stimulating hormone receptor (TSHR) signaling pathway - wild type cell line counter screen (AID 1259384)
Outline: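 Wild-type HEK293 cells were plated 18 h at 37 C/5% CO2, pin-dosed with compound plus Ro20-1724 medium, held 30 min at room temperature, then given cAMP-d2 and anti-cAMP-cryptate; fluorescence was read after 1 h. Fifteen concentrations, triplicate.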

[7] = qHTS assay to identify small molecule antagonists of the sonic hedgehog signaling (Shh) pathway (AID 1259369); also: nearly all actives have a fitted effect of over 45% in size; also: potency is read from the fitted curve at half-maximal effect
Outline: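 NIH/3T3-derived 3T3Gli1-Luc cells with stably integrated Gli1-Luc reporter were preincubated 4hr at 37 C, then given compounds in DMSO plus Shh conditioned medium and incubated 24hr. Firefly luciferase luminescence read after 30min reagent at room temperature.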

[8] = molecular target: Estrogen receptor beta (Homo sapiens) (UniProt Q92731); assay: qHTS assay to identify small molecule antagonists of the estrogen receptor beta (ER-beta) signaling pathway (AID 1259378; active = well fitted inhibition curve with a large enough effect in the signal ratio in the repeat runs, not every such curve was filed as active; the % refers to the signal ratio)
Sequence of Estrogen receptor beta (Homo sapiens) (Q92731 whole entry, looked up): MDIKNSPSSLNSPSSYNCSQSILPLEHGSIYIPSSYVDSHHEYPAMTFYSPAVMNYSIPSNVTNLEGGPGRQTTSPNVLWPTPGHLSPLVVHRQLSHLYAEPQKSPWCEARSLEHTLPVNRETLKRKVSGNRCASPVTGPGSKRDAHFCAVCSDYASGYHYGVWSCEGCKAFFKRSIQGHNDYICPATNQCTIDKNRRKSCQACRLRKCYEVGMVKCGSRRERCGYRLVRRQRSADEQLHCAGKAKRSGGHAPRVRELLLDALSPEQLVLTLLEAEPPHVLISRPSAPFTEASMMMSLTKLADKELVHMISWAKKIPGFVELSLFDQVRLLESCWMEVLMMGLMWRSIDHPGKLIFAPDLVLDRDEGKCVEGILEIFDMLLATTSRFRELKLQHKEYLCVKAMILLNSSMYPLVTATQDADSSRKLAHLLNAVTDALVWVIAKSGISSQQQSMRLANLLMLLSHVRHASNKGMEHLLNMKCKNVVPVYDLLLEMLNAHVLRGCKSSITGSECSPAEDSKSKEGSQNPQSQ
Outline: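 ER-beta-UAS-bla HEK293T (GripTite) cells in 2% charcoal-stripped FBS medium were preincubated 6 hr at 37C, dosed with compound, then stimulated with 1 nM E2 (final) for 16 hr; beta-lactamase reporter read by B/G FRET fluorescence after 2 hr substrate loading.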

[9] = molecular target: Androgen receptor (Homo sapiens) (UniProt P10275); assay: qHTS assay to identify small molecule agonists of the androgen receptor (AR) signaling pathway in the presence of an antagonist (AID 1259381); also: nearly all actives have a fitted effect of over 15% in size
Sequence of Androgen receptor (Homo sapiens) (P10275 whole entry, looked up): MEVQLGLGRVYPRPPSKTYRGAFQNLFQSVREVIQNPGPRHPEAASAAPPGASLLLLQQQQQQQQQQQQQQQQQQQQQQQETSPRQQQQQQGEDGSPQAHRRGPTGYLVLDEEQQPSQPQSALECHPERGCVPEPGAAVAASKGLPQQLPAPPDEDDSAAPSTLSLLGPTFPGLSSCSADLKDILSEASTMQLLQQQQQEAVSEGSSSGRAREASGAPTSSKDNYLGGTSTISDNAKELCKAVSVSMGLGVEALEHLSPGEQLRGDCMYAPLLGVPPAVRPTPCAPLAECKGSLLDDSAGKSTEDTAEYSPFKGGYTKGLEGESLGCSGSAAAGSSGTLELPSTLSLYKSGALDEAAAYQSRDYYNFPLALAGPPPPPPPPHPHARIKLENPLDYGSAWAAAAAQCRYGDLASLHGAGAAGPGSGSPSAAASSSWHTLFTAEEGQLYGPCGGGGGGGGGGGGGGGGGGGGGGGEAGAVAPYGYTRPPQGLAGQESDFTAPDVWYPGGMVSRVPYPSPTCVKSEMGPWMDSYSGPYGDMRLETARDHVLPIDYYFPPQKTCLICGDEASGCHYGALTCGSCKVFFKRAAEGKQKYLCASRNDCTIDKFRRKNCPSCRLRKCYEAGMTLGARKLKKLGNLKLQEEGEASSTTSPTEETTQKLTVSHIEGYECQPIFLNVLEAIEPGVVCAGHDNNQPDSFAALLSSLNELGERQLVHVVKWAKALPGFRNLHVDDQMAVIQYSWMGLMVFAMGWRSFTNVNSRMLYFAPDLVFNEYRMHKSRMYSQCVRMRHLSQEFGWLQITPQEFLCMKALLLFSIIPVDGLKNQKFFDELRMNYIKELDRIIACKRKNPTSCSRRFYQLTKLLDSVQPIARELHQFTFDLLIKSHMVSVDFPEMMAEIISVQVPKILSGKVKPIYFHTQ
Outline: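 MDA-kb2 human breast carcinoma cells carrying an MMTV-luciferase reporter (AR- and GR-responsive) were treated with compounds at 15 concentrations plus 3.0uM final nilutamide for 16hr at 37C without CO2; luminescence was read after ONE-Glo addition.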

[10] = molecular target: Estrogen receptor beta (Homo sapiens) (UniProt Q92731); assay: qHTS assay to identify small molecule agonists of the estrogen receptor beta (ER-beta) signaling pathway (AID 1259377; active = well fitted activation curve with a large enough effect in the signal ratio in the repeat runs, not every such curve was filed as active; the % refers to the signal ratio; also: potency is read from the fitted curve at half-maximal effect)
Outline: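 HEK293T ER-beta-UAS-bla; 2% charcoal-stripped FBS; cells pre-incubated 6 hr, compound 16 hr, 37C/5% CO2; LiveBLAzer B/G FRET substrate 2 h RT; fluorescence intensity read.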

Measured: Potency

COc1ccc(C(=O)Nc2ccccc2)cc1[N+](=O)[O-]
active: [3] 30.9 µM
inactive: [1] | [2] | [4] | [5] | [6]

CC(=O)S[C@H](C(=O)N[C@H]1Cc2ccccc2[C@H]2CCC[C@@H](C(=O)O)N2C1=O)C(C)C
inactive: [1] | [7] | [2] | [4] | [6]

CCCC1CCOC(C)S1 (configuration not stated)
not listed: [3] | [7] | [10]
inactive: all other assays above

N#Cc1ccc(CC(=O)c2cccc(C(F)(F)F)c2)cc1
inactive: [1] | [2] | [4] | [6]

O=C(O)c1cccnc1Nc1cccc(C(F)(F)F)c1
inactive: [1] | [7] | [2] | [5]

SCCOCCOCCS
inactive: [7] | [2] | [4] | [5]

COc1ccc(/C=C/c2cc(OC)cc(=O)o2)cc1
not listed: [1] | [6] | [9]
inactive: all other assays above

O=C(O)c1ccncc1
inactive: [1] | [8] | [2] | [3] | [9] | [4]

OCC(O)c1ccccc1 (configuration not stated)
inactive: [1] | [7] | [2] | [5] | [6]

Oc1ccc(CCNCCCCCCNCCc2ccccc2)cc1O
inactive: [1] | [2] | [5] | [6]
active: [7] 9.44 µM

c1ccc(CCNc2nc(-c3ccccc3)cs2)cc1
inactive: [7] | [8] | [2] | [4] | [6]
active: [5] 0.944 µM

Cc1ccccc1CCO
inactive: [1] | [8] | [2] | [4] | [5] | [6]

COc1ccc(C(=O)c2ccc(C)cc2)c(O)c1
inactive: [7] | [2] | [3] | [4] | [5] | [6]

Oc1ccc(Oc2ccccc2)cc1
active: [10] 11.6 µM | [5] 41 µM
inactive: [1] | [2] | [3] | [4] | [6]

C[C@H]1C[C@H]2[C@@H]3CCC4=CC(=O)C=C[C@]4(C)[C@@]3(F)[C@@H](O)C[C@]2(C)[C@@]1(O)C(=O)COP(=O)(O)O
not listed: [3] | [7] | [9]
inactive: all other assays above

COc1ccc(/C=C/S(=O)(=O)NC(=O)c2ccc(C)cc2Cl)cc1
inactive: [1] | [7] | [2] | [6]

Cc1ccc2ccccc2c1[N+](=O)[O-]
not listed: [7] | [9]
inactive: all other assays above

CCC[Si](OC)(OC)OC
not listed: [7]
inactive: all other assays above

O=C(NC1CCN(CCc2c[nH]c3ccccc23)CC1)c1ccccc1
inactive: [1] | [10] | [8] | [4]

OCCCO
not listed: [6] | [7] | [10]
inactive: all other assays above

CCOCCn1c(N2CCCN(C)CC2)nc2ccccc21
inactive: [1] | [10] | [8] | [2] | [9] | [4]

C=CC(C)(O)CC/C=C(/C)CCC=C(C)C (configuration not stated)
inactive: [1] | [10] | [8] | [2] | [3] | [4]

CO[C@@H]1[C@@H](O[C@@H]2O[C@H](C)[C@@H](O[C@H]3C[C@@](C)(O)[C@@H](O)[C@H](C)O3)[C@H](N(C)C)[C@H]2O)[C@@H](CC=O)C[C@@H](C)[C@@H](O[C@@H]2CC[C@H](N(C)C)[C@@H](C)O2)/C=C/C=C/C[C@@H](C)OC(=O)C[C@H]1OC(C)=O
inactive: [1] | [10] | [8] | [2] | [4] | [5]

C(/C=C/C=C/Nc1ccccc1)=Nc1ccccc1
not listed: [6] | [7] | [9]
inactive: all other assays above

C=CC(O)CCCCC (configuration not stated)
inactive: [1] | [7] | [2] | [4] | [6]

CCn1nc(Cc2ccccc2)cc1C1CCN(C[C@H]2C[C@H](N(C)[C@@H](C(=O)O)C(C)C)C[C@@H]2c2cccc(F)c2)CC1
inactive: [1] | [2] | [4] | [5] | [6]

CC(Cc1ccccc1)(NC(=O)CN)c1ccccc1 (configuration not stated)
not listed: [3] | [7] | [9]
inactive: all other assays above

NC(=O)c1cc[n+](CC2=C(C(=O)[O-])N3C(=O)[C@@H](NC(=O)Cc4cccs4)[C@H]3SC2)cc1
not listed: [7] | [9]
inactive: all other assays above

CCCCCCC/C=C/C=O
inactive: [1] | [2] | [3] | [4] | [5] | [6]

O=c1[nH]nc(-c2ccc([N+](=O)[O-])o2)o1
active: [2] 54.5 µM
not listed: [7] | [9] | [10]
inactive: all other assays above

CC(C)(Cc1c[nH]c2ccccc12)NCC(O)COc1ccccc1C#N (configuration not stated)
inactive: [1] | [2] | [6]
active: [3] 29.8 µM | [4] 26.6 µM

Clc1ccccc1-c1nc(-c2ccncc2)no1
inactive: [7] | [2] | [3] | [4] | [6]

CCCc1nc(C)c2c(=O)[nH]c(-c3cc(S(=O)(=O)N4CCN(CC)CC4)ccc3OCC)nn12
inactive: [1] | [8] | [2] | [3] | [9] | [4]

O=C(Cl)c1cc(Cl)cc(Cl)c1
not listed: [3] | [7] | [9]
inactive: all other assays above

COc1cc(C)c(Cc2cnc(N)nc2N)cc1OC
inactive: [1] | [2] | [3] | [4] | [5]

CCOc1ccc(NC(C)=O)cc1N
not listed: [7]
inactive: all other assays above
